Calls of active or inactive are those of the source. Rule for the calls: active = hit-call score of the fitted dose curve at least 0.9, where 1 is the maximum; inactive = score below 0.9.

Read-out in one experiment: CYP2E1 (gene 1571)
Nature of the experiment: LTEA_HepaRG_CYP2E1: Life Technologies and Expression Analysis (LTEA) Assay for CYP2E1 using HepaRG (AID 2283485). Conditions: mRNA level, 48 h; actives raise or lower the signal. In short, it runs like this: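 CYP2E1 transcript was measured by TaqMan qRT-PCR in human HepaRG cultures after 48 h chemical exposure (top 100 uM, half-log steps, 0.5% DMSO vehicle). Housekeeping-gene normalization; gain or loss fitted relative to DMSO baseline.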
With `Nc1cccc(N)c1`, the outcome was inactive.
Same read-out and setting: the same measure for `CCCC(=O)OCC`: “inactive”.
Turning to `COc1ccc(/C=C/S(=O)(=O)NC(=O)c2ccc(C)cc2Cl)cc1`, the AC50 (commonly the midpoint of the concentration-response curve, whichever way the signal moves) is 69.6 µM (active).
For the compound `Nc1ccc(Nc2ccccc2)cc1`, the AC50 is 71.2 µM (active).
Still for that read-out and setting: the same measure for `COc1ccc2sc(C(=O)Nc3nnn[nH]3)c(OC(C)C)c2c1`: 91.6 µM (active).
With `O=C(OC[C@H]1O[C@@H](OC(=O)c2cc(O)c(O)c(OC(=O)c3cc(O)c(O)c(O)c3)c2)[C@H](OC(=O)c2cc(O)c(O)c(OC(=O)c3cc(O)c(O)c(O)c3)c2)[C@@H](OC(=O)c2cc(O)c(O)c(OC(=O)c3cc(O)c(O)c(O)c3)c2)[C@@H]1OC(=O)c1cc(O)c(O)c(OC(=O)c2cc(O)c(O)c(O)c2)c1)c1cc(O)c(O)c(OC(=O)c2cc(O)c(O)c(O)c2)c1`, the AC50 was 5.26 µM (active).
Consider `O=C1CCC(N2C(=O)c3ccccc3C2=O)C(=O)N1` (stereo not drawn), for which the outcome was inactive.
Take `COCCOc1cc2cc(C(=O)NC3CCN(C(C)C)CC3)n(CC(=O)Nc3ccc(Cl)cn3)c2cn1`: the AC50 was 52.6 µM (active).
On to `CC(O)CN(CCN(CC(C)O)CC(C)O)CC(C)O` (stereo not drawn), for which the compound was called inactive.
Regarding `C[C@](N)(Cc1ccc(O)c(O)c1)C(=O)O`, the call was inactive.
As for `O=C(O)c1cccc(N(Cc2cccnc2)c2ccc(OC(F)F)c(OC(F)F)c2)c1`, the AC50 is 5.18 µM (active).
Regarding `O=C(O)CCN(C1(C(=O)NO)CCCC1)S(=O)(=O)c1ccc(Oc2ccc(F)cc2)cc1`, the compound was classed as inactive.
Regarding `CC[C@H]1CC[C@H](NCc2cc3c(cc2OC)[C@H]2C[C@H]2C(=O)N3C)[C@H](c2ccccc2)N1`, the AC50 is 50 µM (active).
On to `C1N2CN3CN1CN(C2)C3`, for which the compound was called inactive.
For the compound `CCOCCO`, the compound was classed as inactive.
The same measure, in the same setting: the same measure for `Nc1nc2ncc(CNc3ccc(C(=O)N[C@@H](CCC(=O)O)C(=O)O)cc3)nc2c(=O)[nH]1`: “inactive”; for `CC(C)CCCCCCCOC(=O)CCCCC(=O)OCCCCCCCC(C)C`: “inactive”.
Regarding `Fc1ccccc1[C@@H](F)COC1CCC(Nc2ncnc3[nH]ncc23)CC1` (stereo partly drawn), the AC50 is 12.7 µM (active).
With `COC(=O)c1ccccc1O`, the call was inactive.
With `O=C(O)CC(O)C(=O)O` (stereo not drawn), the outcome was inactive.
Consider `COC(=O)c1c(Cl)c(Cl)c(C(=O)OC)c(Cl)c1Cl`, for which the compound was classed as inactive.
For `CC(C)=CCCC(C)CCO` (stereo not drawn), the compound was classed as inactive.
Consider `O=P(OC(CCl)CCl)(OC(CCl)CCl)OC(CCl)CCl`, for which the AC50 is 56 µM (active).
Turning to `CC(C)CCO`, the compound was classed as inactive.
Consider `O=c1[nH]c2ccc(S(=O)CCN3CCC(Cc4ccc(F)cc4)CC3)cc2o1` (stereo not drawn), for which the AC50 was 50 µM (active).
As to `On1ccccc1=S`, the result was inactive.
In the case of `C1=CCCC=CCCC=CCC1`, the result was inactive.
On to `CCCCCCCCCCCCc1ccccc1`, for which the outcome was inactive.
Take `CCCCCCCCCCCCCCCO`: the compound was classed as inactive.

Read-out in a further experiment: CYP4A11 (gene 1579)
Description: LTEA_HepaRG_CYP4A11: Life Technologies and Expression Analysis (LTEA) Assay for CYP4A11 using HepaRG (AID 2283486). Conditions: mRNA level, 48 h; actives raise or lower the signal. In short, it runs like this: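 Readout is CYP4A11 transcript level by qRT-PCR, normalized to three housekeeping genes and fitted bidirectionally against 0.5% DMSO. Human HepaRG cells were treated 48 h, in duplicate, with an 8-point half-log series topping at 100 uM.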
For the compound `Nc1cccc(N)c1`, the outcome was inactive.
As for `CCCC(=O)OCC`, the compound was called inactive.
As to `COc1ccc(/C=C/S(=O)(=O)NC(=O)c2ccc(C)cc2Cl)cc1`, the compound was classed as inactive.
As for `Nc1ccc(Nc2ccccc2)cc1`, the compound was classed as inactive.
For the compound `COc1ccc2sc(C(=O)Nc3nnn[nH]3)c(OC(C)C)c2c1`, the outcome was inactive.
As to `O=C(OC[C@H]1O[C@@H](OC(=O)c2cc(O)c(O)c(OC(=O)c3cc(O)c(O)c(O)c3)c2)[C@H](OC(=O)c2cc(O)c(O)c(OC(=O)c3cc(O)c(O)c(O)c3)c2)[C@@H](OC(=O)c2cc(O)c(O)c(OC(=O)c3cc(O)c(O)c(O)c3)c2)[C@@H]1OC(=O)c1cc(O)c(O)c(OC(=O)c2cc(O)c(O)c(O)c2)c1)c1cc(O)c(O)c(OC(=O)c2cc(O)c(O)c(O)c2)c1`, the AC50 was 10.4 µM (active).
With `O=C1CCC(N2C(=O)c3ccccc3C2=O)C(=O)N1` (stereo not drawn), the outcome was inactive.
For `COCCOc1cc2cc(C(=O)NC3CCN(C(C)C)CC3)n(CC(=O)Nc3ccc(Cl)cn3)c2cn1`, the AC50 is 69.7 µM (active).
Still for that read-out and setting: with `CC(O)CN(CCN(CC(C)O)CC(C)O)CC(C)O` (stereo not drawn) the figure was 12.8 µM (active).
Take `C[C@](N)(Cc1ccc(O)c(O)c1)C(=O)O`: the result was inactive.
On the same count and under the same terms, the same measure for `O=C(O)c1cccc(N(Cc2cccnc2)c2ccc(OC(F)F)c(OC(F)F)c2)c1`: “inactive”; for `O=C(O)CCN(C1(C(=O)NO)CCCC1)S(=O)(=O)c1ccc(Oc2ccc(F)cc2)cc1`: “inactive”.
In the case of `CC[C@H]1CC[C@H](NCc2cc3c(cc2OC)[C@H]2C[C@H]2C(=O)N3C)[C@H](c2ccccc2)N1`, the AC50 was 81.8 µM (active).
With `C1N2CN3CN1CN(C2)C3`, the compound was called inactive.
The same measure, in the same setting: with `CCOCCO` the entry was “inactive”; with `Nc1nc2ncc(CNc3ccc(C(=O)N[C@@H](CCC(=O)O)C(=O)O)cc3)nc2c(=O)[nH]1`, “inactive”.
Consider `CC(C)CCCCCCCOC(=O)CCCCC(=O)OCCCCCCCC(C)C`, for which the call was inactive.
As for `Fc1ccccc1[C@@H](F)COC1CCC(Nc2ncnc3[nH]ncc23)CC1` (stereo partly drawn), the AC50 was 40.1 µM (active).
As for `COC(=O)c1ccccc1O`, the outcome was inactive.
Regarding `O=C(O)CC(O)C(=O)O` (stereo not drawn), the result was inactive.
On to `COC(=O)c1c(Cl)c(Cl)c(C(=O)OC)c(Cl)c1Cl`, for which the result was inactive.
Still for that read-out and setting: the same measure for `CC(C)=CCCC(C)CCO` (stereo not drawn): “inactive”.
As to `O=P(OC(CCl)CCl)(OC(CCl)CCl)OC(CCl)CCl`, the AC50 was 67.8 µM (active).
For `CC(C)CCO`, the compound was called inactive.
For `O=c1[nH]c2ccc(S(=O)CCN3CCC(Cc4ccc(F)cc4)CC3)cc2o1` (stereo not drawn), the AC50 was 82.6 µM (active).
Consider `On1ccccc1=S`, for which the compound was classed as inactive.
Same read-out and setting: with `C1=CCCC=CCCC=CCC1` the entry was “inactive”; with `CCCCCCCCCCCCc1ccccc1`, “inactive”; with `CCCCCCCCCCCCCCCO`, “inactive”.

(Values after PubChem BioAssay (EPA / NIEHS).)
